Rows were chosen to be rich in hits. Some 1.5% of all compounds tested hit in one or more screens of this group.
PI5P4K alpha inh = blocks human PI5P4K alpha kinase activity; P48426; PI5P4Kalpha enzyme, ADP-Glo luminescence, 60 min; stronger effect = lower value; max response, %; 330,000 tested, 1.2% active; active means max response of -50% or lower; inconclusive means between -30% and -50%; inactive means -30% or higher; further: value at the top dose of about 77 µM
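Compounds were pin-transferred onto PI5P4Kalpha and substrate in HEPES pH 7.4 buffer with EGTA, CHAPS and 5% DMSO. ATP (5 microM final) started the reaction, which ran 60 minutes at room temperature before ADP-Glo detection.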
RECQ1 helicase = blocks DNA unwinding by human RECQ1 | RECQ1 DNA unwinding, red fluorescence kinetic read | Potency, µM (titrated, usually from 57.3 µM), actives largely listed as inhibitors | 240,000 tested, 0.54% active; further: nearly all actives have a fitted effect of over 30% in size
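50 nM RECQ1T1 preincubated 15 min with compound in Tris pH 8.0 buffer with MgCl2, DTT, Tween-20 and 2.5 ug/ml poly(dI-dC); started with 200 nM TAMRA/BHQ-2 forked duplex and 2 mM ATP. Unwinding read as fluorescence (525/598 nm), two reads 2 h apart.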
WRN inhibitor = WRN helicase (human) inhibition; Q14191; WRN helicase unwinding, fluorescent forked duplex, kinetic; Potency, µM (series often up to 114 µM), actives largely listed as inhibitors; 360,000 tested, 0.46% active; AID 651768; further: nearly all actives have a fitted effect of over 55% in size
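WRN at 20 nM final preincubated with compound 15 min at room temperature; reaction started with 100 nM fluorophore/quencher forked duplex oligonucleotide and 2 mM ATP final. Unwinding followed kinetically by red fluorescence (ex 525, em 598 nm).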
BLM helicase inh = Bloom syndrome helicase (human) inhibition. Potency, µM (top dose mostly 56.1 µM), most hits filed as inhibitors. P54132. 350,000 tested, 0.2% active. recombinant BLM DNA unwinding, fluorescence dequenching; further: nearly all actives have a fitted effect of over 35% in size
Target sequence (P54132 whole entry, looked up): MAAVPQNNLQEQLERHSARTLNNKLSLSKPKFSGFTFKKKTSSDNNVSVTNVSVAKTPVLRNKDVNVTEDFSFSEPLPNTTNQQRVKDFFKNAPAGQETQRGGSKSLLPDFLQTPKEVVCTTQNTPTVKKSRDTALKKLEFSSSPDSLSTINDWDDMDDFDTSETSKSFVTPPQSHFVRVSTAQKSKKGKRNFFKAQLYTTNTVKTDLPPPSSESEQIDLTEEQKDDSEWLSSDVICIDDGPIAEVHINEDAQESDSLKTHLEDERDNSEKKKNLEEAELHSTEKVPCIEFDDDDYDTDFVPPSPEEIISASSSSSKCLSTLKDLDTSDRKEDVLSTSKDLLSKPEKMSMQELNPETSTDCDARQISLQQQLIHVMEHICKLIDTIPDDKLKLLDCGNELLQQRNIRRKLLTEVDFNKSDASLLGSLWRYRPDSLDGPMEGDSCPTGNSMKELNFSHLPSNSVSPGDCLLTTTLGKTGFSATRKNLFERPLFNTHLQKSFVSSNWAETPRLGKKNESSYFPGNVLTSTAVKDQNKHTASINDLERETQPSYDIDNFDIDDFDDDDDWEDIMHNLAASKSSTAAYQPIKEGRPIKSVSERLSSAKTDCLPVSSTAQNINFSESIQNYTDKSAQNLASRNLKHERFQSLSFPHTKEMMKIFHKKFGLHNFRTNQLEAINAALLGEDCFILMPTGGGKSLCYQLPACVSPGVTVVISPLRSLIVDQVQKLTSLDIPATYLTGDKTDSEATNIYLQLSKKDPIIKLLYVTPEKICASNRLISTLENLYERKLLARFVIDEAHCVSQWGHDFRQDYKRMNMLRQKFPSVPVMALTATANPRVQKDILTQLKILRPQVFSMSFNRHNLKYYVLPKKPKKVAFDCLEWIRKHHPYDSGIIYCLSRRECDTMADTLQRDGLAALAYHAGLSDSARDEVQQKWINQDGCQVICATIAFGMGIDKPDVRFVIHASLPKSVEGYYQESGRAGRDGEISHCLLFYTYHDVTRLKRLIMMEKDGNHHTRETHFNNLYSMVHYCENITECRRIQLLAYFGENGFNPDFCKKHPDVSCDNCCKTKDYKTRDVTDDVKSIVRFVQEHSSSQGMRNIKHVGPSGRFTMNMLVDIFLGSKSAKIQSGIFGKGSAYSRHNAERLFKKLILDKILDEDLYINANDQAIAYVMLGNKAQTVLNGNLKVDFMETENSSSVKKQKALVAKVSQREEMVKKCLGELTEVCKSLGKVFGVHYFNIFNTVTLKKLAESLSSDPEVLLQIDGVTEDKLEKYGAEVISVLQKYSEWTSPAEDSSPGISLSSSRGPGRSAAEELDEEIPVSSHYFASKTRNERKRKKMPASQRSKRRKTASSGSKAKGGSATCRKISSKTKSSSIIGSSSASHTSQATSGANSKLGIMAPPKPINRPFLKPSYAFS
APE1 inh = APE1 (human) endonuclease inhibition. recombinant APE1, TAMRA/BHQ-2 abasic DNA cleavage fluorescence. Potency, µM (titrated, usually from 65.8 µM), actives largely listed as inhibitors. 350,000 tested, 0.35% active; further: nearly all actives have a fitted effect of over 55% in size
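Kinetic fluorescence read (525 ex/598 em nm, three reads 60 s apart) of AP-site incision; signal = third minus first read. Enzyme 0.75 nM, dual-labelled THF duplex 50 nM, compound preincubation 15 min RT.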
FEN1 inh = blocks human flap endonuclease 1; Potency, µM (series often up to 114 µM), hits mostly inhibitors; P39748; 390,000 tested, 0.35% active; Recombinant FEN1 flap cleavage, fluorescence, 15 min; further: nearly all actives have a fitted effect of over 65% in size
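Steps: FEN1 (10 nM) dispensed; compound added by pin tool; 15 min at room temperature; substrate added to 50 nM final; reads at 0 min and 15 min; data normalized and fitted (four-parameter Hill).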
Large screens that a line does not name were inactive. Unless noted, the call rests on the fitted dose curve; in most records, active means well fitted curve in the direction sought with a large enough effect; inconclusive means small, poorly fitted or top-dose-only effect, or another doubt; inactive means no such curve, though single readings can be large; an effect the other way counts as inactive or inconclusive.

CC1=C(C#N)C(=O)NC(=O)/C1=C\c1ccc(-c2ccc(C)cc2[N+](=O)[O-])o1	PI5P4K alpha inh -75, WRN inhibitor inconclusive, APE1 inh inconclusive
NC(=O)N/N=C/c1ccc(N2CCOCC2)s1	none
COc1cc(C2c3c(-c4ccccc4O)n[nH]c3C(=O)N2Cc2ccco2)ccc1OCC(C)C (configuration not stated)	none (no result: PI5P4K alpha inh, RECQ1 helicase, WRN inhibitor, APE1 inh)
CC#C[C@]1(O)CC[C@H]2C3CCC4=CC(=O)CCC4=C3[C@@H](c3ccc(N(C)C)cc3)C[C@@]21C (some centres not stated)	none (no result: PI5P4K alpha inh, WRN inhibitor, BLM helicase inh, FEN1 inh)
CC(C)N(Cc1ccccc1)C(=O)Cn1ncc2c([nH]c3ccccc32)c1=O	none (no result: PI5P4K alpha inh, RECQ1 helicase, WRN inhibitor, APE1 inh)
CCN(CC)c1ccc(C=C2C(=O)OC(c3ccccc3)OC2=O)cc1 (configuration not stated)	WRN inhibitor 50µM
Cc1nc2ccc(CCO)cc2s1	none
CCN(CC)c1ccc(C=C2C(=O)OC3(CCCC3)OC2=O)cc1	WRN inhibitor 50µM
CCOc1ccc(NC(=O)c2c(NCc3sccc3C)sc3c2CCCCC3)cc1	none (no result: PI5P4K alpha inh, RECQ1 helicase, WRN inhibitor, APE1 inh)
O=C(Cn1c(=O)n(Cc2nc(-c3ccccc3)no2)c(=O)c2ccccc21)Nc1cccc(C(F)(F)F)c1	none (no result: PI5P4K alpha inh, RECQ1 helicase, WRN inhibitor, APE1 inh)
O=C(CSc1nnc(COc2ccccc2)n1Cc1ccco1)NCc1ccco1	WRN inhibitor inconclusive, APE1 inh inconclusive (no result: PI5P4K alpha inh)
Cn1cnnc1Sc1ccc(C(=O)NCCC(c2ccccc2)c2ccccc2)cc1[N+](=O)[O-]	none
CCn1c(CSc2nc3ccccc3s2)nnc1SCC(=O)c1ccc(Cl)cc1	PI5P4K alpha inh -51, WRN inhibitor 79µM
Cc1c([N+](=O)[O-])cc(N2C(=O)C=CC2=O)cc1[N+](=O)[O-]	PI5P4K alpha inh -66 (no result: RECQ1 helicase, BLM helicase inh, APE1 inh)
CC1CCN(S(=O)(=O)c2cc(C(=O)Nc3ccc(Br)cc3F)n(C)c2)CC1	none (no result: PI5P4K alpha inh, RECQ1 helicase, WRN inhibitor, APE1 inh)
Oc1ccc(/C=N/N2CCCCC2)c(O)c1O	PI5P4K alpha inh inconclusive, WRN inhibitor inconclusive, FEN1 inh inconclusive (no result: RECQ1 helicase)
Cc1ccccc1N1CCN(C2=NC(=O)/C(=C/c3cn[nH]c3-c3ccccc3)S2)CC1	PI5P4K alpha inh -61
Cc1cc(N2C(=O)C=CC2=O)c([N+](=O)[O-])cc1C	PI5P4K alpha inh -56, FEN1 inh inconclusive
CC(=O)c1cccc(NC(=O)c2ccc3c(c2)c(C)c(C)n3Cc2ccc(Cl)cc2)c1	none (no result: PI5P4K alpha inh, RECQ1 helicase, WRN inhibitor, APE1 inh)
Cc1ccc(CNC(=O)c2cccc3c2C(=O)c2ccc(N4CCCCC4)cc2S3(=O)=O)cc1	WRN inhibitor 50µM (no result: RECQ1 helicase, BLM helicase inh)
Cc1ccc(NC(=O)CSc2nnc(-c3ccco3)c(-c3ccco3)n2)cc1	PI5P4K alpha inh -75, RECQ1 helicase inconclusive, WRN inhibitor 40µM, BLM helicase inh inconclusive, APE1 inh inconclusive, FEN1 inh inconclusive
O=C(NCc1ccco1)c1ccccc1	none (no result: RECQ1 helicase)
O=C1NN(c2ccc(F)c(Cl)c2)C(=O)/C1=C\c1cccc(OC(=O)c2cccs2)c1	PI5P4K alpha inh -82, WRN inhibitor 50µM
O=C1N=c2ccc(Br)cc2=C1c1sc(=S)n(NS(=O)(=O)c2ccccc2)c1O	PI5P4K alpha inh -98, FEN1 inh 79µM
COc1cc(/C=C/c2nnc3c4ccccc4ncn23)cc(OC)c1OC	WRN inhibitor 56µM
Cc1cc(C)cc(N2C(=O)C=CC2=O)c1	PI5P4K alpha inh inconclusive, WRN inhibitor 20µM (no result: RECQ1 helicase, BLM helicase inh, APE1 inh)
O=C(O)C(O)c1ccco1 (configuration not stated)	PI5P4K alpha inh -60, WRN inhibitor 50µM, BLM helicase inh inconclusive, FEN1 inh inconclusive
N#CN=C1SCCS1	PI5P4K alpha inh -54, WRN inhibitor inconclusive
Cc1ccc(-n2c(SCC(N)=O)nc3c(oc4ccccc43)c2=O)cc1C	none (no result: PI5P4K alpha inh, RECQ1 helicase, WRN inhibitor, APE1 inh)
Cc1ccc(C(=O)OCC(=O)c2ccc(CC(=O)N3CCOCC3)s2)c(C)c1	PI5P4K alpha inh inconclusive, WRN inhibitor 50µM, APE1 inh inconclusive (no result: RECQ1 helicase, BLM helicase inh)
Cc1ccc(NC(=O)CN2C(=O)N/C(=C/c3cc(C)n(-c4ccc(C(=O)O)cc4)c3C)C2=O)cc1	PI5P4K alpha inh -53, RECQ1 helicase 40µM, APE1 inh inconclusive
Cc1ccc(S(=O)(=O)CC(=O)c2ccccc2)cc1	RECQ1 helicase inconclusive
CC1(C)CC(=O)/C(=C(/O)CCCN2C(=O)c3ccccc3C2=O)C(=NC(C)(C)C)C1	none
